SKKanGAS inh = blocks kanamycin growth of S. pyogenes SKKanGAS strain | BacTiter-Glo, 6 h | inhibition, % at 7.5 µM | actives 1.3% (n = 300,000);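 active = mean replicate score, as percent of positive control median, at least 50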;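 note: strain carries kanamycin resistance gene driven by streptokinase promoter and grows in 40 µg/ml kanamycin; loss of luminescence reflects streptokinase promoter inhibition or plain growth inhibition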
tim23-1 inh = inhibits growth of tim23-1 mutant yeast. AID 463212. inhibition, % at 20 µM. S. cerevisiae tim23-1 growth, BacTiter-Glo luminescence, 24 h. actives 1.3% (n = 330,000);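 active = growth inhibition of the mutant yeast at or above 50%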;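 note: temperature-sensitive mutant grown at 25 °C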
NLRP3 yeast inh = blocks the NALP3 inflammasome reconstituted in yeast | Yeast reconstituted NLRP3/ASC/caspase-1, beta-gal luminescence, 24 h | inhibition, % at 10 µM | actives 0.39% (n = 330,000) | AID 2825;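 active = inhibition of 50% or more; inactive = inhibition below 50%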
TIM10 inh = inhibits growth of TIM10 yeast strain | S. cerevisiae TIM10 strain growth, BacTiter-Glo luminescence, 24 h | inhibition, % at 10 µM | actives 1.4% (n = 330,000);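 active = inhibition of 40% or more at the single tested concentration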;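 note: wild-type TIM10 isogenic control strain grown at permissive 25 °C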
tim10-1 inh = tim10-1 yeast growth inhibition | S. cerevisiae tim10-1 ts strain growth, BacTiter-Glo, 24 h | inhibition, % at 20 µM | actives 2.2% (n = 330,000) | AID 463190;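 active = inhibition of at least 40%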;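 note: mutant grown at 25 °C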
tim10-1 confirm = tim10-1 yeast growth inhibition, confirmed; shares compounds with tim10-1 inh; S. cerevisiae tim10-1 ts strain growth, BacTiter-Glo, 24 h; inhibition, % at 20 µM; actives 56% (n = 7,400);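 active = inhibition of yeast growth at or above a set limit in either of two repeat tests at 20 µM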;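 note: tim10-1 mutant grown at permissive 25 °C to find synthetic lethal compounds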
Large screens that a line does not name were inactive (follow-up assays come after a bar, where shown). This is a sample that favours compounds with a hit; in the whole collection about 4.6% have one here.

CSc1cnn(-c2ccccc2)c(=O)c1SC	none
COc1ccc(-c2cc(=O)n(CCC#N)[nH]2)cc1	none
O=C(Nc1ccc(Br)cc1)c1cccc2c1C(=O)N(C1CCCCC1)C2	tim10-1 inh 55 | tim10-1 confirm inactive
CCOC(=O)C1=C(CC)Nc2ccccc2N=C1NC(=O)c1oc2ccccc2c1C	SKKanGAS inh inconclusive, tim10-1 inh 43 | tim10-1 confirm inactive
COc1ccc(Cn2c(-c3ccc(OC)cc3)nc3ccccc32)cc1	none
CC(=O)C1=C(C)OC(N)=C(C#N)C1c1cc2cccc(C)c2nc1Cl (configuration not stated)	tim10-1 inh 46 | tim10-1 confirm inactive
C=CCn1c(-c2cc3cccc(OC)c3o2)n[nH]c1=S	tim10-1 inh 44 | tim10-1 confirm inactive
COCCC(=O)N1CCC(Oc2ccc(C(=O)N3CCCC(CCCO)C3)cc2)CC1 (configuration not stated)	none
CCc1ccccc1N1CC(C(=O)Nc2cc(S(=O)(=O)N3CCCC3)ccc2Cl)CC1=O (configuration not stated)	none (no result: SKKanGAS inh)
O=C(Nc1nnc(C2CCCCC2)s1)c1ccco1	tim10-1 inh 45 | tim10-1 confirm 35
COc1ccc(N2CCC(CNC(=O)Nc3cccc(OC)c3)C2)cc1 (configuration not stated)	tim10-1 inh 46 | tim10-1 confirm 40
CCOC(=O)c1ccc(N2C(=O)C=CC2=O)cc1	tim10-1 inh 82 | tim10-1 confirm 92
Cc1ccc2sc(NC(=O)C3CC3)nc2c1C	tim10-1 inh 46.0 | tim10-1 confirm inactive
CCCCSCCCNC(=O)Nc1ccc(C)c(C)c1	tim10-1 inh 47 | tim10-1 confirm inactive
COC(=O)c1c(-c2ccccc2Cl)noc1/C=C/N(C)C	tim10-1 inh 40.4 | tim10-1 confirm inactive
CCOc1ccccc1C(=O)NCC(=O)OCC(=O)c1c(N)n(C)c(=O)n(C)c1=O	none (no result: SKKanGAS inh)
O=C(CN1CCN(S(=O)(=O)c2ccc(Cl)cc2)CC1)Nc1ccc2c(c1)CCC2	tim10-1 inh 50 | tim10-1 confirm 40
Cc1ccc(OCC(=O)NC2CCS(=O)(=O)C2)c([N+](=O)[O-])n1 (configuration not stated)	none
OCCc1ccc(-c2ccc(Cl)cc2)o1	tim10-1 inh 42.7 | tim10-1 confirm inactive
O=C(CN1C(=O)NC2(CCCCCC2)C1=O)c1ccc(F)cc1	none
Cc1cccc(CC(=O)N2CCC(n3nccc3NC(=O)C3CC3)CC2)c1	none
Cc1ccc(-c2csc3ncnc(N4CCN(c5ccccc5O)CC4)c23)cc1	tim10-1 inh 44.2 | tim10-1 confirm inactive
Cc1nc(NC(=O)CSc2cc(C)c3ccccc3n2)c(Cl)cc1Cl	tim10-1 inh 41 | tim10-1 confirm inactive
CCCCn1c(SCC(=O)NC2CCS(=O)(=O)C2)nc2cc(S(N)(=O)=O)ccc21 (configuration not stated)	none
CCOc1ccc(C(=O)OCC(=O)N2CCCC2)cc1	none
Fc1ccccc1/C=C1\CCCC2=C1NC(=S)NC2c1ccccc1F (configuration not stated)	tim10-1 inh 41.2 | tim10-1 confirm inactive
CSc1ncccc1C(=O)OC(C)C(=O)Nc1cccc(S(=O)(=O)N2CCOCC2)c1 (configuration not stated)	none (no result: SKKanGAS inh)
COC(=O)[C@]1(C)N[C@H](CN(C)C(=O)C2CCCCC2)[C@@H]2C(=O)N(C)C(=O)[C@@H]21	none (no result: SKKanGAS inh)
CSc1nsc(/C=C/Nc2ccc(C(=O)O)cc2)c1C#N	none
CN(CC(O)Cn1cnc2c1c(=O)n(C)c(=O)n2C)c1ccccc1 (configuration not stated)	none
O=Cc1ccc2ccc3cccnc3c2n1	tim10-1 inh 42 | tim10-1 confirm inactive
CN(Cc1ccccc1)C(=O)c1ccc(NC(=O)Cc2cccc(NC(=O)C3CCCN(C(=O)C4CCC4)C3)c2)cc1 (configuration not stated)	none (no result: SKKanGAS inh)
CC(NC(=O)c1ccc(NC2=NC3CS(=O)(=O)CC3S2)cc1)c1ccccc1 (configuration not stated)	none
O=C1Nc2ccccc2/C1=C/c1cnc(-c2ccccc2)[nH]1	none
c1ccc(CCNc2ncnc3ccccc23)cc1	none
O=C(Nc1nc2c(Cl)cccc2s1)C1CC1	tim10-1 inh 55.7 | tim10-1 confirm inactive
CCCc1cc(C(=O)Cc2ccc(F)cc2)c(O)cc1O	none
CCc1ccc(OCC(=O)NC(NC(=S)Nc2ccccc2C)C(Cl)(Cl)Cl)cc1 (configuration not stated)	none
COc1cccc(NC(=O)Nc2cc(C)ccc2OC)c1	tim10-1 inh 40.4 | tim10-1 confirm inactive
CC(C)Oc1ccc(C(=O)NC2(C(F)(F)F)NC(=O)N(CCCc3ccccc3)C2=O)cc1 (configuration not stated)	tim10-1 inh 43 | tim10-1 confirm inactive
CCN(C(=O)COC(=O)C1CCN(S(=O)(=O)c2ccc(C)c(C)c2)CC1)C1CCCCC1	none (no result: SKKanGAS inh)
COc1ccc(C(=O)COC(=O)CNC(=O)c2ccccc2)cc1F	none (no result: SKKanGAS inh)
Cc1ccc(C)c(OC(=O)c2cccc(S(=O)(=O)N3CCN(C)CC3)c2)c1	tim10-1 inh 42 | tim10-1 confirm inactive
CCN1C(=O)CSC1=Nc1ccccc1Cl	none
CCCNC(=O)CN1CCN(S(=O)(=O)c2ccc(Br)s2)CC1	none (no result: SKKanGAS inh)
Cc1ccc(S(=O)(=O)N(C)c2ccc(OC(=O)CN3C(=O)NC4(CCCC4)C3=O)cc2)cc1C	none
CCCn1c(C(C)NC(=O)c2ccccc2)nc2ccccc21 (configuration not stated)	none (no result: tim23-1 inh, NLRP3 yeast inh, TIM10 inh, tim10-1 inh)
Cc1ccc(S(=O)(=O)N2CCN(CC(=O)Nc3ccc4c(c3)CCC4)CC2)cc1C	none
O=C1c2cccc(Cl)c2C(=O)c2c1cccc2N1CCCC1	tim10-1 inh 53 | tim10-1 confirm 38
COc1ccc(Cc2nnc(SCC(=O)Nc3ccc(N4CCOCC4)cc3)o2)cc1	none
COC(=O)[C@]1(C)N[C@H](CN(C)C(=O)C2CCCCC2)[C@@H]2C(=O)N(Cc3ccccc3)C(=O)[C@@H]21	none (no result: SKKanGAS inh)
O=C(Nc1ccc(Nc2ccccc2)cc1)c1ccc(Cl)cc1Cl	none
COc1cccc(OCc2cc(C(=O)N3CCC(c4ccncc4)CC3)no2)c1	none
Cc1ccc(C(C)C)c(OCC(=O)Nc2sc3c(c2C#N)CC(C)(C)NC3(C)C)c1	none
CC(C)C(OC(=O)CN1C(=O)c2ccccc2C1=O)C(=O)NC1CCCCC1 (configuration not stated)	none
Cc1ccc(NC2CCCN(C(=O)C3CCCC3)C2)cc1C (configuration not stated)	none
c1ccc(-c2cc(-c3nc4ccccc4[nH]3)c3ccccc3n2)cc1	tim10-1 inh 51 | tim10-1 confirm 38
Cc1ccc(C)c(NC(=O)c2nc(-c3ccccc3)n(-c3ccccc3)n2)c1	tim10-1 inh 43 | tim10-1 confirm inactive
CCc1nc(N2CCCCC2C)c2oc3ccccc3c2n1 (configuration not stated)	tim10-1 inh 48 | tim10-1 confirm inactive
Cc1cc(C)nc(NC(=S)Nc2cccc(F)c2)c1	tim10-1 inh 40 | tim10-1 confirm inactive

Assay outcomes as filed in PubChem.
